Source: PubChem BioAssay (NCI)
This is part of a sample that, as a whole, favours compounds with a hit. Of some 79,000 tested, about 15% had one in any assay. The source made the active and inactive calls. Rule as the data show it: active = growth inhibition above about 70%; inactive = the rest.

Experiments:
[1] = NCI Yeast Anticancer Drug Screen. Data for the rad52 strain (AID 147);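 also: 0% = growth of vehicle-treated control cultures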; settings: S. cerevisiae rad52 mutant growth inhibition, hits give high values
Method in brief: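 Genetically altered yeast (DNA damage repair defect) treated with compound; inhibition calculated relative to vehicle.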

[2] = NCI Yeast Anticancer Drug Screen. Data for the wt1 strain (AID 149);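 also: 0% = growth of vehicle-treated wt1 cultures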; settings: S. cerevisiae wt1 strain (SPY 50644) growth inhibition, hits give high values
Method in brief: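 Growth inhibition read against vehicle controls after compound exposure of the wt1 yeast strain.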

[3] = NCI Yeast Anticancer Drug Screen. Data for the rad50EPP+ strain (AID 151);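 also: 0% = growth of vehicle-treated control cultures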; settings: S. cerevisiae rad50 mutant strain, hits give high values
Method in brief: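 Strain rad50EPP+; compound exposure; % growth inhibition vs vehicle.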

[4] = NCI Yeast Anticancer Drug Screen. Data for the mgt1 strain (AID 153); settings: S. cerevisiae mgt1 mutant growth inhibition, hits give high values
Method in brief: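 Read-out: yeast growth inhibition vs vehicle control. Strain mgt1, drawn from a panel altered in DNA damage repair or cell cycle control.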

[5] = NCI Yeast Anticancer Drug Screen. Data for the rad50 strain (AID 155);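 also: 0% = growth of vehicle-only cultures of the same strain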; settings: S. cerevisiae rad50 strain growth inhibition, hits give high values
Method in brief: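 Readout: growth inhibition relative to vehicle-treated cultures. Compound exposure was carried out in a genetically defined yeast strain deficient in DNA damage repair.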

[6] = NCI Yeast Anticancer Drug Screen. Data for the mec2-1 strain (AID 157); settings: S. cerevisiae mec2-1 strain, hits give high values
Method in brief: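 Cells of the genetically defined mec2-1 yeast strain are incubated with test compound. Inhibition of growth is calculated against vehicle-treated controls.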

[7] = NCI Yeast Anticancer Drug Screen. Data for the rad14 strain (AID 159);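 also: 0% = growth of vehicle-treated control cultures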; settings: S. cerevisiae rad14 strain growth inhibition, hits give high values
Method in brief: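 Growth inhibition vs vehicle controls; genetically altered yeast strain (DNA damage repair defect) treated with test compounds.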

[8] = NCI Yeast Anticancer Drug Screen. Data for the sgs1 mgt1 strain (AID 161);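 also: 0% = growth of cultures given vehicle only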; settings: S. cerevisiae sgs1 mgt1 strain, hits give high values
Method in brief: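 Mutant yeast exposed to compound; growth scored against vehicle-only wells.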

[9] = NCI Yeast Anticancer Drug Screen. Data for the bub3 strain (AID 167); settings: S. cerevisiae bub3 mutant strain, hits give high values
Method in brief: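 Readout: yeast growth inhibition, expressed relative to vehicle-only wells. The test organism is a mutant strain from a panel with lesions in DNA repair or checkpoint genes.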

[10] = NCI Yeast Anticancer Drug Screen. Data for the wt2 strain (AID 169);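 also: 0% = growth of vehicle-treated yeast cultures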; settings: S. cerevisiae wt2 strain growth inhibition, hits give high values
Method in brief: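 Steps: yeast strain treated with compound; growth recorded; inhibition calculated relative to cultures given vehicle alone.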

[11] = NCI Yeast Anticancer Drug Screen. Data for the mlh1 strain (AID 171);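 also: 0% = growth of vehicle-treated control cultures of the same strain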; settings: S. cerevisiae mlh1 strain growth inhibition, hits give high values
Method in brief: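 Yeast screen: mutant strain plus compound, growth scored against vehicle control wells.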

[12] = NCI Yeast Anticancer Drug Screen. Data for the sgs1 strain (AID 173);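 also: 0% = growth of vehicle-only control cultures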; settings: S. cerevisiae sgs1 mutant, hits give high values
Method in brief: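 Inhibition of yeast growth served as the measure. The mutant strain was treated with each compound, and growth was normalised to cultures receiving vehicle alone.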

[13] = NCI Yeast Anticancer Drug Screen. Data for the mlh1 rad18 strain (AID 175); settings: S. cerevisiae mlh1 rad18 strain growth inhibition, hits give high values
Method in brief: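 Compound-treated yeast growth, normalised to vehicle controls. Strain bears defined DNA repair mutations.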

[14] = NCI Yeast Anticancer Drug Screen. Data for the rad18 strain (AID 177); settings: S. cerevisiae rad18 mutant growth inhibition, hits give high values
Method in brief: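 Inhibition values reflect reduced yeast growth compared with vehicle-treated controls, using a strain engineered with a DNA damage repair defect.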

[15] = NCI Yeast Anticancer Drug Screen. Data for the CLN2oe strain (AID 163);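 also: 0% = growth of vehicle-only control cultures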; settings: S. cerevisiae CLN2oe strain, hits give high values
Method in brief: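 Strain altered in cell-cycle control, incubated with compound; growth compared to solvent-treated controls.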

[16] = NCI Yeast Anticancer Drug Screen. Data for the cln2 rad14 strain (AID 165);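 also: 0% = growth equal to vehicle treated cultures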; settings: S. cerevisiae cln2 rad14 strain, hits give high values
Method in brief: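 The screen exposed genetically defined yeast (cln2 rad14) to test compounds and scored growth inhibition relative to vehicle-treated controls.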

[17] = at 5.0 µM (retest, dose inferred, filed as 0.5)
[18] = at 50.0 µM (retest, dose inferred, filed as 5.0)

Measured: growth inhibition

O=C(CNS(=O)(=O)Cc1ccccc1)NNc1ccccc1
inactive: [1]; at 1.2 µM -1% | [1]; at 3.7 µM 2% | [1]; at 11.0 µM 12% | [1]; at 33.0 µM 35% | [1]; at 100.0 µM 44% | [2]; at 1.2 µM -1% | [2]; at 3.7 µM 5% | [2]; at 11.0 µM 4% | [2]; at 33.0 µM 23% | [2]; at 100.0 µM 36% | [3]; at 1.2 µM 2% | [3]; at 3.7 µM 4% | [3]; at 11.0 µM 22% | [3]; at 33.0 µM 43% | [3]; at 100.0 µM 58% | [4]; at 1.2 µM -1% | [4]; at 3.7 µM 12% | [4]; at 11.0 µM 14% | [4]; at 33.0 µM 16% | [4]; at 100.0 µM 16% | [5]; at 1.2 µM 2% | [5]; at 3.7 µM 4% | [5]; [17] 13% | [5]; at 11.0 µM 9% | [5]; at 33.0 µM 17% | [5]; [18] 64% | [5]; at 100.0 µM 24% | [6]; at 1.2 µM -1% | [6]; at 3.7 µM 0% | [6]; [17] -3% | [6]; at 11.0 µM 7% | [6]; at 33.0 µM 14% | [6]; [18] 9% | [6]; at 50.0 µM 62.5% | [6]; at 100.0 µM 16% | [7]; at 1.2 µM 0% | [7]; at 3.7 µM 3% | [7]; at 11.0 µM 6% | [7]; at 33.0 µM 13% | [7]; at 100.0 µM 20% | [8]; [17] 28% | [8]; at 50.0 µM 63.6% | [9]; at 1.2 µM 1% | [9]; at 3.7 µM 0% | [9]; [17] 5% | [9]; at 11.0 µM 2% | [9]; at 33.0 µM 8% | [9]; [18] 29% | [9]; at 50.0 µM 69.3% | [9]; at 100.0 µM 10% | [10]; at 1.2 µM 1% | [10]; at 3.7 µM 2% | [10]; at 11.0 µM 11% | [10]; at 33.0 µM 30% | [10]; at 100.0 µM 38% | [11]; at 1.2 µM -4% | [11]; at 3.7 µM 0% | [11]; at 11.0 µM 5% | [11]; at 33.0 µM 16% | [11]; at 100.0 µM 24% | [12]; at 1.2 µM -1% | [12]; at 3.7 µM -1% | [12]; at 11.0 µM 8% | [12]; at 33.0 µM 36% | [12]; at 100.0 µM 54% | [13]; at 50.0 µM 40.1% | [14]; at 1.2 µM 4% | [14]; at 3.7 µM 5% | [14]; at 11.0 µM 23% | [14]; at 33.0 µM 63%
active: [5]; at 50.0 µM 75.8% | [8]; [18] 71% | [13]; [17] 71% | [13]; [18] 90% | [14]; at 100.0 µM 83%

COc1ccc2oc(-c3ccc(Cl)cc3)c(N3CCN(C)CC3)c2c1
inactive: [1]; at 1.2 µM -1% | [1]; at 3.7 µM 0% | [2]; at 1.2 µM -1% | [2]; at 3.7 µM -3% | [2]; at 11.0 µM 30% | [3]; at 1.2 µM -1% | [3]; at 3.7 µM -4% | [3]; at 11.0 µM 28% | [4]; at 1.2 µM -2% | [4]; at 3.7 µM -1% | [5]; at 1.2 µM -3% | [5]; at 3.7 µM 0% | [5]; at 50.0 µM 56.3% | [6]; at 1.2 µM -3% | [6]; at 3.7 µM -3% | [6]; [17] 9% | [6]; at 50.0 µM 54.7% | [7]; at 1.2 µM 0% | [7]; at 3.7 µM 13% | [8]; [17] 23% | [8]; at 50.0 µM 58.5% | [15]; at 1.2 µM -6% | [15]; at 3.7 µM -5% | [16]; [17] 17% | [9]; at 1.2 µM -3% | [9]; at 3.7 µM -6% | [9]; [17] 17% | [9]; at 50.0 µM 62.1% | [10]; at 1.2 µM 0% | [10]; at 3.7 µM -3% | [11]; at 1.2 µM -2% | [11]; at 3.7 µM 0% | [12]; at 1.2 µM -1% | [12]; at 3.7 µM 0% | [13]; [17] 59% | [13]; at 50.0 µM 51.5% | [14]; at 1.2 µM 1% | [14]; at 3.7 µM 4%
active: [1]; at 11.0 µM 91% | [1]; at 33.0 µM 98% | [1]; at 100.0 µM 99% | [2]; at 33.0 µM 99% | [2]; at 100.0 µM 99% | [3]; at 33.0 µM 99% | [3]; at 100.0 µM 99% | [4]; at 11.0 µM 99% | [4]; at 33.0 µM 100% | [4]; at 100.0 µM 99% | [5]; [17] 79% | [5]; at 11.0 µM 94% | [5]; at 33.0 µM 99% | [5]; [18] 99% | [5]; at 100.0 µM 99% | [6]; at 11.0 µM 87% | [6]; at 33.0 µM 98% | [6]; [18] 100% | [6]; at 100.0 µM 99% | [7]; at 11.0 µM 99% | [7]; at 33.0 µM 99% | [7]; at 100.0 µM 99% | [8]; [18] 100% | [15]; at 11.0 µM 98% | [15]; at 33.0 µM 99% | [15]; at 100.0 µM 98% | [16]; [18] 98% | [16]; at 50.0 µM 99.5% | [9]; at 11.0 µM 98% | [9]; at 33.0 µM 99% | [9]; [18] 99% | [9]; at 100.0 µM 99% | [10]; at 11.0 µM 97% | [10]; at 33.0 µM 99% | [10]; at 100.0 µM 99% | [11]; at 11.0 µM 90% | [11]; at 33.0 µM 99% | [11]; at 100.0 µM 99% | [12]; at 11.0 µM 96% | [12]; at 33.0 µM 99% | [12]; at 100.0 µM 99% | [13]; [18] 99% | [14]; at 11.0 µM 91% | [14]; at 33.0 µM 99% | [14]; at 100.0 µM 99%

Nc1ccc2c(=S)c3ccccc3[nH]c2c1
inactive: [1]; at 1.2 µM 8% | [1]; at 3.7 µM 12% | [1]; at 11.0 µM 12% | [1]; at 33.0 µM 32% | [2]; at 1.2 µM 9% | [2]; at 3.7 µM 30% | [2]; at 11.0 µM 22% | [2]; at 33.0 µM 44% | [2]; at 100.0 µM 48% | [3]; at 1.2 µM 0% | [3]; at 3.7 µM 6% | [3]; at 11.0 µM 12% | [3]; at 33.0 µM 23% | [4]; at 1.2 µM -3% | [4]; at 3.7 µM 1% | [4]; at 11.0 µM 0% | [4]; at 33.0 µM 16% | [4]; at 100.0 µM 51% | [5]; at 1.2 µM 18% | [5]; at 3.7 µM 1% | [5]; [17] 15% | [5]; at 11.0 µM 8% | [5]; at 33.0 µM 22% | [5]; [18] 50% | [5]; at 50.0 µM 29.4% | [5]; at 100.0 µM 48% | [6]; at 1.2 µM 9% | [6]; at 3.7 µM -3% | [6]; [17] 14% | [6]; at 11.0 µM -3% | [6]; at 33.0 µM 26% | [6]; [18] 40% | [6]; at 50.0 µM 28.9% | [6]; at 100.0 µM 35% | [7]; at 1.2 µM 4% | [7]; at 3.7 µM 7% | [7]; at 11.0 µM 2% | [7]; at 33.0 µM 12% | [7]; at 100.0 µM 42% | [8]; [17] 29% | [15]; at 1.2 µM 16% | [15]; at 3.7 µM 4% | [15]; at 11.0 µM 13% | [15]; at 33.0 µM 19% | [15]; at 100.0 µM 51% | [16]; [17] 26% | [16]; [18] 62% | [16]; at 50.0 µM 28.3% | [9]; at 1.2 µM -19% | [9]; at 3.7 µM -16% | [9]; [17] 9% | [9]; at 11.0 µM -16% | [9]; at 33.0 µM -9% | [9]; at 50.0 µM 47.5% | [9]; at 100.0 µM 35%
active: [1]; at 100.0 µM 71% | [3]; at 100.0 µM 74% | [8]; [18] 83% | [8]; at 50.0 µM 80.5% | [9]; [18] 82%
